The text below walks through data of PubChem BioAssay AID1210 (NMMLSC, 2008).

This assay addresses Estrogen receptor beta (Homo sapiens) (UniProt Q92731). Briefly: ERbeta ligand binders by competition, primary screen, cell-based, Cos7 ERbeta-GFP, flow cytometry (AID 1210).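 Note: 0% = DMSO vehicle wells and 100% = complete loss of labeled estradiol signal.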 The following applies: fluorescent estrogen binding, stronger effect = higher value.
Setting [1] is: ligand binding inhibition, at 0.1 µM.

Calls of active or inactive are those of the source.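 Rule for the calls: active = blocks over 70% of labeled estradiol binding at 10 µM, or over a set limit at 100 nM; inactive = the rest.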

A word on the inhibition: it is the relative decrease from the control value, in per cent.

Sequence of Estrogen receptor beta (Homo sapiens) (Q92731 whole entry, looked up): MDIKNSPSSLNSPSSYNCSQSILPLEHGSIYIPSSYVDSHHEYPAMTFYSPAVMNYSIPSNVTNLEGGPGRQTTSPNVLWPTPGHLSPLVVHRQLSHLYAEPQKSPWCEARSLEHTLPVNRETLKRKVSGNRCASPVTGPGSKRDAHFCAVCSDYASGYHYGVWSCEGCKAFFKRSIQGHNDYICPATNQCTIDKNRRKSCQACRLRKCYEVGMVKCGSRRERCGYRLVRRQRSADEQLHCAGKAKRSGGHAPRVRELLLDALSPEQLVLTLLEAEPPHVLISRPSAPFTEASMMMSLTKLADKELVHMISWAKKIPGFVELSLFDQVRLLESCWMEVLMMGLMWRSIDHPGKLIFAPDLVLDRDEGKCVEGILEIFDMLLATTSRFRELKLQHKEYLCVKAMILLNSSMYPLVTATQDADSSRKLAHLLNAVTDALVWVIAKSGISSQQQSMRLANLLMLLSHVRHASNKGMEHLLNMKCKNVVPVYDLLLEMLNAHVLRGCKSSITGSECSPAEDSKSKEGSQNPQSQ

As for `O=C(Cc1cccs1)Nc1ccc(S(=O)(=O)N2CCCCC2)cc1`, the inhibition was 37% (inactive) (at 10 µM) and 38% under setting [1].
For `Cc1cc(=O)[nH]c(SCC(=O)NCc2ccco2)n1` the same measures were 59% (inactive) and 3%.
Take `Cc1nn(-c2ccc(Cl)cc2)c2sc(C(=O)N3CCN(c4ccccn4)CC3)cc12`: the inhibition is 50% (inactive) (at 10 µM) and 40% under setting [1].
For `COc1ccc2c(c1OC)C(=O)N1N=C(c3ccc(O)cc3)CC21` (stereo unspecified) the same measures were 21% (inactive) and 39%.
For `C/C(N)=C(/C#N)C(=O)CSc1nnc(Nc2cccc(C)c2C)s1` the same measures were 39% (inactive) and 7%.
On to `COc1ccc(-c2nn(-c3ccccc3)cc2/C=C2/SC(=S)N(Cc3ccco3)C2=O)c(C)c1`, for which the inhibition was 57% (inactive) (at 10 µM) and 23% under setting [1].
Taken in the same sequence, the figures for `Cc1ccc(N=Cc2c(O)n(-c3ccc4c(c3)OCO4)c(=O)c3ccccc23)cc1` were 15% (inactive) and 21%.
Taken in the same sequence, the figures for `COc1ccc2c(c1)c(=O)oc1cc(OCC(=O)N3CCC(C)CC3)ccc12` were 52% (inactive) and 35%.
Taken in the same sequence, the figures for `Cc1ccccc1Nc1nnc(SCC(=O)NCc2ccco2)s1` were 26% (inactive) and 18%.
As to `Nc1ccc(-c2nc3ccc(C(=O)O)cc3s2)cc1`, the inhibition is 65% (inactive) (at 10 µM) and 10% under setting [1].
In the case of `Cc1cc(O)ccc1C1(c2ccc(O)cc2C)OC(=O)c2ccccc21`, the inhibition is 36% (inactive) (at 10 µM) and 10% under setting [1].
As to `Oc1ccc(C=Nc2ccc(N3CCOCC3)cc2)c(O)c1`, the inhibition is 51% (inactive) (at 10 µM) and 63% under setting [1].
Consider `Cc1ccc(-c2nn(-c3ccccc3)cc2/C=N/NC(=O)c2ccc(Br)o2)cc1`, for which the inhibition (at 10 µM) was 38% (inactive) and the inhibition under setting [1] is 58%.
Taken in the same sequence, the figures for `CCOc1cc(C2CC(=O)c3c(ccc4ccccc34)N2)ccc1O` (stereo unspecified) were 19% (inactive) and 8%.
Consider `CC1=C(SCCC#N)S/C(=C2\SC(C)=C(SCCC#N)S2)S1`, for which the inhibition is 49% (inactive) (at 10 µM) and 11% under setting [1].
Consider `CC(O)C1CCC2C3CC[C@H]4CC(O)CCC4(C)C3CC3(OCCO3)C12C` (stereo partly specified), for which the inhibition runs as follows: (at 10 µM) 18% (inactive); under setting [1], 13%.
With `COC(=O)c1[nH]c2ccc(C)cc2c1NC(=O)CN1CCCc2ccccc21`, the inhibition by setting is: (at 10 µM) 56% (inactive); under setting [1], 26%.
For `O=C(c1cc2sccc2n1Cc1ccccc1)N1CCc2ccccc21` the same measures were 42% (inactive) and 2%.
On to `CCOc1ccc(C2C3=C(Nc4nc(N)[nH]c(=O)c42)c2ccccc2C3=O)cc1` (stereo unspecified), for which the inhibition runs as follows: (at 10 µM) 22% (inactive); under setting [1], 39%.
As for `O=C(CSc1nc(C2CCCCC2)n(-c2ccccc2)n1)NCC(F)(F)F`, the inhibition was 0% (inactive) (at 10 µM) and 21% under setting [1].
Taken in the same sequence, the figures for `Cc1ccccc1CSCC(=O)NC(=O)NCc1ccco1` were 27% (inactive) and 35%.
For `CCC(=O)Oc1ccc(C(CC)C(CC)c2ccc(OC(=O)CC)cc2)cc1` (stereo unspecified) the same measures were 82% (active) and 83%.
For `O=C1CC(=O)N2N=C(c3ccc([N+](=O)[O-])cc3)SC2=N1` the same measures were 45% (inactive) and 19%.
For the molecule `O=C(OCC(=O)N1CCN(C(=O)c2ccco2)CC1)c1cc(-c2ccco2)nc2ccccc12`, the inhibition is, setting by setting: (at 10 µM) 25% (inactive); under setting [1], 33%.
For `CSc1ccc(S(=O)(=O)Nc2cccc(F)c2)cc1` the same measures were 21% (active) and 75%.
Regarding `O=S(=O)(NCc1csc(-c2cccnc2)n1)c1ccc(Cl)s1`, the inhibition reads like this: (at 10 µM) 31% (inactive); under setting [1], 19%.
On to `Cc1oc2cc(O)ccc2c(=O)c1Oc1ccccc1`, for which the inhibition is 22% (inactive) (at 10 µM) and 37% under setting [1].
Regarding `C/C(N)=C(/C#N)C(=O)CSc1nnnn1-c1ccc(C)cc1`, the inhibition is 27% (inactive) (at 10 µM) and 57% under setting [1].
For `CCOC(=O)C1CCCN(C(=O)c2cc3ncc(Br)cn3n2)C1` (stereo unspecified) the same measures were 0% (inactive) and 26%.
For `CN1C(=O)CSc2ccc(NC(=O)N3CCC(N4CCCCC4)CC3)cc21` the same measures were 30% (inactive) and 19%.
`CCc1ccc(NC(=O)c2noc3c2CCC3)cc1`: the inhibition runs as follows: (at 10 µM) 8% (inactive); under setting [1], 22%.
Taken in the same sequence, the figures for `C[C@@H]1O[C@@H](Oc2c(-c3cc(O)c(O)c(O)c3)oc3cc(O)cc(O)c3c2=O)[C@H](O)[C@H](O)[C@H]1O` were 31% (inactive) and 30%.
For the molecule `Nc1ccc2nc(-c3cccs3)[nH]c2c1`, the inhibition by setting is: (at 10 µM) 50% (inactive); under setting [1], 34%.
For `Cc1cc2n(c1)CCn1c(C)ccc1-2` the same measures were 17% (inactive) and 31%.
Taken in the same sequence, the figures for `CCn1c(SCC(=O)Nc2ccc3c(c2)oc2ccccc23)nnc1-c1ccc(N)cc1` were 56% (inactive) and 18%.
Taken in the same sequence, the figures for `COc1ccc(NC(=O)C(c2ccccc2)N(C)C(=O)c2ccc(=O)[nH]c2)cc1` (stereo unspecified) were 17% (inactive) and 56%.
Regarding `NS(=O)(=O)c1ccc2c(c1)C1C=CCC1C(C1CC=CCC1)N2` (stereo unspecified), the inhibition was 14% (inactive) (at 10 µM) and 2% under setting [1].
For `COc1cc(C2CC(=O)c3c(ccc4ccccc34)N2)ccc1O` (stereo unspecified) the same measures were 47% (inactive) and 14%.
Taken in the same sequence, the figures for `CCOC(=O)N1CCN(S(=O)(=O)c2ccc(C(=O)Nc3nc4ccc(F)cc4s3)cc2)CC1` were 69% (inactive) and 39%.
For `COc1cccc(NC(=O)CSc2nc3ccccc3c3nc4ccccc4n23)c1`, the inhibition (at 10 µM) is 31% (inactive) and the inhibition under setting [1] came to 18%.
Regarding `O=C(c1cccs1)N1N=C(c2ccc(O)cc2)CC1c1ccccc1` (stereo unspecified), the inhibition was 68% (inactive) (at 10 µM) and 23% under setting [1].
On to `CC(C)(C)c1nnc2sc(SC/C(O)=C(\C#N)c3nc4ccccc4[nH]3)nn2c1=O`, for which the inhibition (at 10 µM) is 31% (inactive) and the inhibition under setting [1] stood at 15%.
For `Nc1ccc(-n2cnc3cc([N+](=O)[O-])ccc32)cc1`, the inhibition is 34% (inactive) (at 10 µM) and 12% under setting [1].
For the molecule `O=C(Oc1cccc(-c2cnc3ccccc3n2)c1)c1ccco1`, the inhibition was 9% (inactive) (at 10 µM) and 4% under setting [1].
For `COc1cc(-c2nc3ccccn3c2/N=C/c2ccccc2)ccc1O` the same measures were 54% (inactive) and 9%.
Taken in the same sequence, the figures for `CCCCn1c(NC(=O)CC)c(C#N)c2nc3ccccc3nc21` were 47% (inactive) and 17%.
In the case of `COc1ccc2[nH]c3nc(SCc4nnc(-c5ccc(C)cc5)o4)nnc3c2c1`, the inhibition by setting is: (at 10 µM) 49% (inactive); under setting [1], 18%.
Taken in the same sequence, the figures for `COc1cc(/C=N/N2CCN(C3c4ccccc4-c4ccccc43)CC2)ccc1O` were 39% (inactive) and 10%.
Taken in the same sequence, the figures for `Oc1ccc(-c2nc3ccc4ccccc4c3c3c2CCC3)cc1O` were 71% (active) and 47%.
As for `COc1ccc2c(c1)C1C=CCC1C(c1cc3c(cc1Br)OCO3)N2` (stereo unspecified), the inhibition is, setting by setting: (at 10 µM) 0% (inactive); under setting [1], 41%.
`Cc1ccc2[nH]c(=O)c(-c3nc4ccccn4c3NCc3ccco3)cc2c1`: the inhibition (at 10 µM) is 56% (inactive) and the inhibition under setting [1] was 44%.
Taken in the same sequence, the figures for `O=c1[nH]cnc2c1sc1nc3c(c(-c4ccc(Cl)cc4)c12)CCC3` were 51% (inactive) and 19%.
Taken in the same sequence, the figures for `NC(=O)c1cccc2c1C(=O)N(C1CCCCC1)C2` were 3% (inactive) and 4%.
For `CCN(CC)CCCNC(=O)c1nn(-c2ccccc2OC)c(=O)c2ccccc12` the same measures were 40% (inactive) and 19%.
In the case of `COc1ccc(C2Nc3ccccc3C(=O)N2c2ccc(Cl)cc2)cc1Cn1cc([N+](=O)[O-])cn1` (stereo unspecified), the inhibition is 63% (inactive) (at 10 µM) and 36% under setting [1].
In the case of `Cc1c(C(=O)OCc2ccccc2)[nH]c2c1C(=O)CC(c1ccco1)C2` (stereo unspecified), the inhibition was 45% (inactive) (at 10 µM) and 17% under setting [1].
For `O=C(COC(=O)c1ccccc1Oc1ccccc1)NCc1ccco1` the same measures were 16% (inactive) and 65%.
For `O=C(O)c1ccc2c(c1)[C@@H]1C=CC[C@@H]1[C@H](c1ccccn1)N2` the same measures were 0% (inactive) and 25%.
For `Oc1ccc(-c2nccc(-c3cccs3)n2)cc1` the same measures were 28% (inactive) and 14%.
Turning to `CCCc1nc2sc3ccccc3c(=O)c2c(=O)n1Cc1ccco1`, the inhibition (at 10 µM) was 21% (inactive) and the inhibition under setting [1] is 5%.
For `O=C(CCCn1c(=S)[nH]c2cc3c(cc2c1=O)OCO3)N1CCN(c2ccc(Cl)cc2)CC1` the same measures were 0% (inactive) and 56%.
For the molecule `Oc1ccc(-c2nc(-c3ccc(O)c(O)c3)cs2)cc1`, the inhibition runs as follows: (at 10 µM) 55% (inactive); under setting [1], 54%.
Take `N#CC(C(=O)Nc1ccc(Cl)cc1)=C1Nc2ccccc2N1`: the inhibition was 59% (inactive) (at 10 µM) and 21% under setting [1].
